The record followed here is PubChem BioAssay (NCATS).

Records with an inconclusive call do not appear. Active and inactive are the calls of the source. Unless noted, the call rests on the fitted dose curve; in most records, active means well fitted curve in the direction sought with a large enough effect; inconclusive means small, poorly fitted or top-dose-only effect, or another doubt; inactive means no such curve, though single readings can be large; an effect the other way counts as inactive or inconclusive.

Assay [1] concerns the target Tumor susceptibility gene 101 protein (Homo sapiens) (UniProt Q99816). As to the kind of experiment: qHTS Assay for Iinhibitors of HIV-1 Budding by Blocking the Interaction of PTAP/TSG101: Hit Validation (AID 651600). Further: on the % scale 0 is the no-effect control and ±100 the full control effect; nearly all actives have a fitted effect of over 70% in size. Summed up: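 Fluorescence polarization binding assay: Tsg101 binding domain (10 uM) mixed with compounds and FITC-labeled PTAP peptide (50 nM) in HEPES pH 7.5, 0.15 M NaCl, 0.01% Tween 20, EDTA, TCEP; 20 min at r.t.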
Background: qHTS replaces the single test concentration by a dilution series.

The nature of assay [2]: qHTS profiling of the MIPE4 collection as inhibitors of Plasmodium falciparum (3D7) proliferation (AID 743344; call rule not given here;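 further: scaled between DMSO vehicle wells and 0.29 µM artemisinin as full inhibition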). To be noted: P. falciparum 3D7 in erythrocytes, SYBR Green DNA fluorescence, 72 h; at 28.5 µM (top of the series). An outline of the steps:
(§1)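 Erythrocytes infected with P. falciparum (0.3% parasitemia, 2.5% hematocrit) incubated with compounds 72 h at 37 C, 5% CO2. Lysis with saponin/Triton buffer containing SYBR Green I, overnight at room temperature in the dark; DNA fluorescence (485/535 nm) normalised to 0.29 uM artemisinin and DMSO.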

The nature of assay [3]: qHTS profiling of the MIPE4 collection as inhibitors of Plasmodium falciparum (DD2) proliferation (AID 743345; call rule not given here). Particulars: P. falciparum Dd2 in erythrocytes, SYBR Green DNA, 72 h; at 28.5 µM (top of the series). Summed up:
as §1

Assay [4] in a line: qHTS profiling of the MIPE4 collection as inhibitors of Plasmodium falciparum (DD2) proliferation (Rep 2) (AID 743346; call rule not given here). To be noted: P. falciparum Dd2 in erythrocytes, SYBR Green DNA, 72 h; at 28.5 µM (top of the series). An outline of the steps:
as §1

Assay [5] is described as follows: qHTS profiling of the MIPE4 collection as inhibitors of Plasmodium falciparum (HB3) proliferation (AID 743347; call rule not given here;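 further: plate controls were DMSO vehicle wells for no effect and artemisinin wells for full effect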). To be noted: P. falciparum HB3 in erythrocytes, SYBR Green DNA, 72 h; at 28.5 µM (top of the series). An outline of the steps: as §1
Assay [6] addresses Calcium and integrin-binding protein 1 (Homo sapiens) (UniProt Q99828). Briefly: Primary qHTS for Identification of Calcium Integrin Binding Protein 1 (CIB1) Competitor (AID 1508620).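 Further: GST tagged CIB1 binding a fluorescein labelled alphaIIb integrin peptide tracer; top concentration of the series differs between compounds; on the % scale 0 is the no-effect control and ±100 the full control effect.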 Summed up:
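Fluorescence polarization competition: GST-tagged CIB1 (1 uM final) preincubated with compound 15 min at room temperature, then FITC-labelled alphaIIb peptide (100 nM final) added. After 15 min at room temperature, polarization read at Ex 480/Em 540.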

Assay [7] concerns the target Glutathione peroxidase 1 (Homo sapiens) (UniProt P07203). Briefly: Primary qHTS Assay for Inhibitors of Recombinant Selenoprotein Glutathione Peroxidase 1 (GPX1) (AID 1845191). Further: on the % scale 0 is the no-effect control and ±100 the full control effect; nearly all actives have a fitted effect of over 65% in size. Summed up: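 GR-coupled assay: compounds preincubated 30 min at room temperature with GPX1, then reaction started with CHP; final 10 nM GPX1, 1 mM GSH, 0.5 mM CHP, 0.5 mM NADPH, 100 nM GR, 0.01% BSA, pH 7.5 Tris buffer. NADPH fluorescence (340/450 nm) read at 0 and 15 min.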

The subject of assay [8] is Zika virus NS2B-NS3 protease. Briefly: Primary screen GU AMC qHTS for Zika virus inhibitors (AID 1347154).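 Further: 0% = no-inhibitor control and -100% = no-enzyme control; nearly all actives have a fitted effect of over 70% in size.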 Summed up:
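Unlinked Zika NS2B hydrophilic domain–NS3 protease complex at 25 nM in 10 mM Tris-HCl pH 8.0, 0.01% Tween 20, with an AMC peptide substrate. Fluorescence change (340/450 nm) over 15 min at room temperature, normalized to controls, fitted to 4-parameter Hill.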

Assay [9] deals with Glucocorticoid receptor (Homo sapiens) (UniProt P04150). As to the kind of experiment: GR-GFP Redistribution (AID 450;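 active means compounds whose dose series gives a full or clear partial fitted curve of increased nuclear translocation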; further: potency means the concentration at half of the fitted maximal effect). Particulars: U2OS GR-GFP nuclear translocation, laser cytometry, 2 h.
For assay [10] the target is unchanged. As to the kind of experiment: GR-EFC Redistribution (AID 451; calls by dose curve; further: potency means the concentration at half of the fitted maximal effect). To be noted: CHO-K1 GR-EFC translocation, beta-gal luminescence, 2 h. Summed up: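 CHO-K1 cells expressing nuclear EA and GR-ED fragments of b-gal; compounds titrated up to 46 uM final, 2 h at 37 C. GR nuclear translocation read as complemented b-gal luminescence after 1 h RT detection.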
Assay [11] addresses Mitogen-activated protein kinase 10 (Mus musculus) (UniProt Q61831). As to the kind of experiment: JNK3 AlphaScreen Assay (AID 530; active means well fitted curve in either direction with a large enough effect, not every such curve was filed as active;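 further: kinase came from lysate of stimulated human HepG2 cells; signal reports phosphorylation of biotinylated GST-cJun 1-79 at Ser73 with 10 µM ATP; on the % scale 0 is the no-effect control and ±100 the full control effect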). Summed up: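 Pre-activated (IL-1β/TNFα) JNK3 in HepG2 lysates phosphorylates biotin-GST-cJun(1-79), 10 uM ATP; anti-phospho-cJun(Ser73) AlphaScreen read at room temperature, pH 7.6 Tris buffer. Compounds pre-incubated 15 min as titrations.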
(Alpha assays give light when donor and acceptor beads are brought close together.)

Assay [12] can be described thus: Validation of Assay for Modulators of Lamin A Splicing (AID 1459; active means well fitted curve in the direction sought with a large enough effect in the signal ratio; the % refers to the signal ratio;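 further: cells exposed to compound for two days before reading; 0% is about no effect; ratio rise marks activators and ratio drop marks inhibitors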). An outline of the steps:
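S3 HeLa stably expressing lamin A-EGFP splicing minigene and DsRed2, 600 cells/well in Opti-MEM with 2% FBS, treated 48 h at 37C; laser-scanning cytometry gives GFP/RFP total intensity ratio; ancitabine positive control, 0.5% DMSO vehicle.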

Assay [13] can be described thus: qHTS for differential inhibitors of proliferation of Plasmodium falciparum line 7G8 (AID 1815).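 Further: potency means the concentration at half of the fitted maximal effect; parasite growth measured after three days of incubation.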
The nature of assay [14]: qHTS for differential inhibitors of proliferation of Plasmodium falciparum line GB4 (AID 1816).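 Further: potency means the concentration at half of the fitted maximal effect; parasite growth measured after 72 h incubation.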 To be noted: Potency: Plasmodium falciparum GB4 proliferation inhibition.
The nature of assay [15]: qHTS for differential inhibitors of proliferation of Plasmodium falciparum line 3D7 (AID 1876). Further: potency means the concentration at half of the fitted maximal effect.
Assay [16] can be described thus: qHTS for differential inhibitors of proliferation of Plasmodium falciparum line D10 (AID 1877).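 Further: potency means the concentration at half of the fitted maximal effect; parasites grown with compound for 72 h before DNA staining.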
Assay [17] in a line: qHTS for differential inhibitors of proliferation of Plasmodium falciparum line Dd2 (AID 1882). Further: potency means the concentration at half of the fitted maximal effect; nearly all actives have a fitted effect of over 65% in size. To be noted: Potency: Plasmodium falciparum Dd2 proliferation inhibition. Summed up: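 Dd2-infected erythrocytes (0.3% parasitemia, 2.5% hematocrit final) incubated with compound 72 h at 37 C, 5% CO2; lysed with saponin/Triton buffer containing SYBR Green I, incubated overnight in the dark, then read by fluorescence (485/535 nm). Normalized to 0.29 uM artemisinin and DMSO.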

Assay [18] can be described thus: qHTS for differential inhibitors of proliferation of Plasmodium falciparum line W2 (AID 1883).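 Further: potency means the concentration at half of the fitted maximal effect; parasites grown with compound for 72 h before lysis and staining.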 To be noted: Potency: Plasmodium falciparum W2 proliferation inhibition.
Assay [19] is described as follows: qHTS for differential inhibitors of proliferation of Plasmodium falciparum line HB3 (AID 1886).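 Further: potency means the concentration at half of the fitted maximal effect; parasites grown with compound for 72 h before SYBR Green readout.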 To be noted: Potency: Plasmodium falciparum HB3 proliferation inhibition.
In assay [20] the target is ATP-dependent DNA helicase Q1 (Homo sapiens) (UniProt P46063). As to the kind of experiment: qHTS Validation Assay for Inhibitors of RecQ-Like Dna Helicase 1 (RECQ1) (AID 2353).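 Further: plate controls were DMSO vehicle for no effect and enzyme-free control for full effect.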 Summed up:
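50 nM RECQ1T1 preincubated 15 min with compound in Tris pH 8.0 buffer with MgCl2, DTT, Tween-20 and 2.5 ug/ml poly(dI-dC); started with 200 nM TAMRA/BHQ-2 forked duplex and 2 mM ATP. Unwinding read as fluorescence (525/598 nm), two reads 2 h apart.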

Assay [21] addresses M-phase phosphoprotein 8 (Homo sapiens) (UniProt Q99549). As to the kind of experiment: qHTS Validation Assay for Inhibitors for MPP8 Chromodomain Interactions with Methylated Histone Tails (AID 488949). Further: top concentration of the series differs between compounds; on the % scale 0 is the no-effect control and ±100 the full control effect; nearly all actives have a fitted effect of over 55% in size. An outline of the steps:
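MPP8 (50 nM) was pre-bound to 50 nM biotinylated H3(1-18)K9me3 peptide in PBS pH 7.4 with 0.01% Tween-20. Compounds were then added for 30 min at room temperature, and complex disruption was read by AlphaScreen with streptavidin donor and nickel-chelate acceptor beads.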

For assay [22], the target named is Thyrotropin receptor (Homo sapiens) (UniProt P16473). Briefly: qHTS Assay for Antagonists of the Thyroid Stimulating Hormone Receptor (AID 488980). Further: 0% is about no effect. An outline of the steps: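 TSHR-transfected HEK293 cells (2000/well) in HEPES-buffered HBSS with 70 uM RO 20-1724 were stimulated with 4 nM TSH (EC80, final) in the presence of compound. cAMP was measured by HTRF competition after lysis and 30 min at RT.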

The target in assay [23] is Thyrotropin-releasing hormone receptor (Homo sapiens) (UniProt P34981). Briefly: qHTS for Small Molecule Agonists and Allosteric Enhancers of Human TRH Receptor: Validation Screen for Agonists (AID 493127;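 active means calcium activation more than 3 SD above the typical response in the agonist read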;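 further: intracellular calcium rise by fluo-8 fluorescence before TRH EC20 addition; 0% is about no effect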). Particulars: TRH receptor agonist cell assay; at 2 µM; stronger effect = higher value. Summed up:
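Cells 2000/well, 10% FCS, 18 h 33.5C/5% CO2 → fluo-8 Ca dye, RT 30 min–1.5 h → FDSS baseline 10 × 1 s → compound added → 230 cycles (1 s/cycle) agonist mode. TRH controls.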

Assay [24] deals with Galactokinase (Homo sapiens) (UniProt P51570). Briefly: qHTS Validation Assay for Inhibitors of Human Galactokinase (GALK) (AID 493189). Further: 0% is about no effect. Summed up:
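GALK (5 nM) with 35 uM ATP and 100 uM galactose in HEPES pH 8.0 with MgCl2, NaCl, DTT and BSA. Reaction ran 1 h at room temperature. Residual ATP read by Kinase-Glo Plus luminescence.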

Assay [25] addresses DNA dC->dU-editing enzyme APOBEC-3G (Homo sapiens) (UniProt Q9HC16). As to the kind of experiment: qHTS for inhibitors of Vif-A3G interactions: Validation (AID 588379). Further: 0% is about no effect. Summed up: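 HeLa cells stably expressing Vif and A3G-eYFP, 700 cells/well, incubated overnight at 37 deg C, then exposed to compound overnight at 37 deg C. Inhibition of Vif-mediated degradation read as increased yellow fluorescence (Ex 488/Em 500-530) by laser-scanning cytometry.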

For assay [26], the target named is Voltage-gated inwardly rectifying potassium channel KCNH2 (Homo sapiens) (UniProt Q12809). Briefly: qHTS Assay for Small Molecule Inhibitors of the Human hERG Channel Activity (AID 588834).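 Further: potency means the concentration at half of the fitted maximal effect; lower thallium flux fluorescence means stronger hERG block; nearly all actives have a fitted effect of over 50% in size.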 Summed up: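 U2OS cells BacMam-transduced with hERG, 2000 cells/well, compound ~10 min at 37 °C before stimulation buffer. FluxOR thallium flux fluorescence read kinetically on FDSS; decrease indicates block; AC50 from Hill fits.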

The nature of assay [27]: Primary qHTS for small molecule stabilizers of the endoplasmic reticulum resident proteome: Secreted ER Calcium Modulated Protein (SERCaMP) assay (AID 1508630). Further: on the % scale 0 is the no-effect control and ±100 the full control effect. Summed up:
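GLuc-SERCaMP-expressing SH-SY5Y cells, pretreated 16 h with compound, are challenged with thapsigargin to empty ER calcium stores; after 4 h, coelenterazine is added directly to the medium and luminescence is imaged.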

Glucocorticoid receptor (Homo sapiens), sequence (P04150 whole entry, looked up, the tested form may be a part): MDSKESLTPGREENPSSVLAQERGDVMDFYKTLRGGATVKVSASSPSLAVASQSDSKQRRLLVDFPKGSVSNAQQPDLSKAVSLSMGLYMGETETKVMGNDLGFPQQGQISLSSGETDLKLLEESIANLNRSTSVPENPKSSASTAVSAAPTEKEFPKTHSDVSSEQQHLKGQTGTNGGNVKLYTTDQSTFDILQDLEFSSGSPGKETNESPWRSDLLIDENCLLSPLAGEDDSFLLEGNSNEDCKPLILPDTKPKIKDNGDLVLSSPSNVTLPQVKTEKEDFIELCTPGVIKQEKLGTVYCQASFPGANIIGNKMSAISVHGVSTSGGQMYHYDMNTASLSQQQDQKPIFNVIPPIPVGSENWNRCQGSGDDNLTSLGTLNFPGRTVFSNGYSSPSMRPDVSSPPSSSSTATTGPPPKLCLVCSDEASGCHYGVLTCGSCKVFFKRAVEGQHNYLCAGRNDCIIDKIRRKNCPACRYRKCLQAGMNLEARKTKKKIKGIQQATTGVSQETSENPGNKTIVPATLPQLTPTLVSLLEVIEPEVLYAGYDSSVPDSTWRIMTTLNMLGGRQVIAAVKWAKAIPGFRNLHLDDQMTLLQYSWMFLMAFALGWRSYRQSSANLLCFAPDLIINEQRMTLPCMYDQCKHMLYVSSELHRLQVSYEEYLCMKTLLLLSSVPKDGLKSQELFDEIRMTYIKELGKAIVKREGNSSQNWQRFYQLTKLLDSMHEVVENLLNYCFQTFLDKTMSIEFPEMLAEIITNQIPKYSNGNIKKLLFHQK
Tumor susceptibility gene 101 protein (Homo sapiens), sequence (Q99816 whole entry, looked up, the tested form may be a part): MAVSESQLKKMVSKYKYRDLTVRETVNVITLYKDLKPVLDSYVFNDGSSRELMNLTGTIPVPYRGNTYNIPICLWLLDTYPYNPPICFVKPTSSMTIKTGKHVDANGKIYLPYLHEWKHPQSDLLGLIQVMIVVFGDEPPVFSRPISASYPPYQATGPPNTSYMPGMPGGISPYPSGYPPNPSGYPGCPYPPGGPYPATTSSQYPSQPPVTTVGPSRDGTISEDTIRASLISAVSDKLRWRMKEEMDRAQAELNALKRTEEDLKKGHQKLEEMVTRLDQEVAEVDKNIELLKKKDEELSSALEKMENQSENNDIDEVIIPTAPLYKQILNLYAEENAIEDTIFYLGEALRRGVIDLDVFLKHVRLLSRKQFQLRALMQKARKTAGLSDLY
Thyrotropin-releasing hormone receptor (Homo sapiens), sequence (P34981 whole entry, looked up): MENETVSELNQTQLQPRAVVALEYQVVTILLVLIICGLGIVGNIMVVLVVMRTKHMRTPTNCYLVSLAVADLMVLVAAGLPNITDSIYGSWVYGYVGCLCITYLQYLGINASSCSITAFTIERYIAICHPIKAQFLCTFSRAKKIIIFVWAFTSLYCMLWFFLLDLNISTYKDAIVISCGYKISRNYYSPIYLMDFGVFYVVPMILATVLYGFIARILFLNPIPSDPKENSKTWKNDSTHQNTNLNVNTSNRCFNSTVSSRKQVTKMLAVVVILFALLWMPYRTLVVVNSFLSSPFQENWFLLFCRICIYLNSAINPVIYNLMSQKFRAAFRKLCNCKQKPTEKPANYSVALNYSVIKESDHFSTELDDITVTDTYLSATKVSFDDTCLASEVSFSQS
Calcium and integrin-binding protein 1 (Homo sapiens), sequence (Q99828 whole entry, looked up): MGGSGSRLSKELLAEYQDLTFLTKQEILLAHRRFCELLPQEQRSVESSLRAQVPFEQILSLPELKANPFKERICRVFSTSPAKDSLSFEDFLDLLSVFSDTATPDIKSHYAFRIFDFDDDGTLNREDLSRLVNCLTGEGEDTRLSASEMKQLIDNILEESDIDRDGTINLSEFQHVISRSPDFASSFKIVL
DNA dC->dU-editing enzyme APOBEC-3G (Homo sapiens), sequence (Q9HC16 whole entry, looked up): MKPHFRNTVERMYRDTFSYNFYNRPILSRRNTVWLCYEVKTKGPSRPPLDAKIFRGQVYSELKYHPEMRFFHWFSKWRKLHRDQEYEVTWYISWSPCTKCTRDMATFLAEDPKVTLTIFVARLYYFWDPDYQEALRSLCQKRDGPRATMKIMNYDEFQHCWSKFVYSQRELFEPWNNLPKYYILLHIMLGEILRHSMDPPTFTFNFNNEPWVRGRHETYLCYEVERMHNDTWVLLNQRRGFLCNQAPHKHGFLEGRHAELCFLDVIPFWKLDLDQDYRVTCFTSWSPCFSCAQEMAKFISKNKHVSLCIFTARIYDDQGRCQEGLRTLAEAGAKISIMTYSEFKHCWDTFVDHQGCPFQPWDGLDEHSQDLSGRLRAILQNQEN
ATP-dependent DNA helicase Q1 (Homo sapiens), sequence (P46063 whole entry, looked up): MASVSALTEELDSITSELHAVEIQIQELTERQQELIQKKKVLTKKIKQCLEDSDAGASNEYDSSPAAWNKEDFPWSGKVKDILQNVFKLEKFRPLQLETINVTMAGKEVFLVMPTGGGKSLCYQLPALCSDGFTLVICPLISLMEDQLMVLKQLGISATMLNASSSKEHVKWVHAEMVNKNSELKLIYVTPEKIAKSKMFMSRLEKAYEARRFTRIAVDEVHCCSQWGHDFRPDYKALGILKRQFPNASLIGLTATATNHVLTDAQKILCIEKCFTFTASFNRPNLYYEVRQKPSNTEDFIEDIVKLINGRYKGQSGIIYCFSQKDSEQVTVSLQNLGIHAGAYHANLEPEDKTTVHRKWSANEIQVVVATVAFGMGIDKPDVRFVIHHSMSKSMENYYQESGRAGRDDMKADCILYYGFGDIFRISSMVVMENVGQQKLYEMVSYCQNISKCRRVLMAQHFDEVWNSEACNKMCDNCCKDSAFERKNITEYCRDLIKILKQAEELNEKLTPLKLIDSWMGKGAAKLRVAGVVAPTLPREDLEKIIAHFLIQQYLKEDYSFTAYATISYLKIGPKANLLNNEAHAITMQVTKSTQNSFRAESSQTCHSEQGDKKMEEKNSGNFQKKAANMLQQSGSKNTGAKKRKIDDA
Galactokinase (Homo sapiens), sequence (P51570 whole entry, looked up): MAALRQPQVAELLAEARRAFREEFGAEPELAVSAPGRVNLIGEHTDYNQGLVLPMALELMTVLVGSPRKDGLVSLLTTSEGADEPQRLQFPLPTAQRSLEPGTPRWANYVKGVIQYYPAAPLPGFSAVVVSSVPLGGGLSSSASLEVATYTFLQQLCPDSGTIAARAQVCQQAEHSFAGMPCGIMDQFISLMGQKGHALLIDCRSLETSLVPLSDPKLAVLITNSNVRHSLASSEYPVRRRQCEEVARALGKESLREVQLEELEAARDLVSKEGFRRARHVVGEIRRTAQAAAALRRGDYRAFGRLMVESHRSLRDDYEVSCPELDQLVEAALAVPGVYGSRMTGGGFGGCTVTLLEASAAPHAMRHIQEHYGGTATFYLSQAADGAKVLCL
M-phase phosphoprotein 8 (Homo sapiens), sequence (Q99549 whole entry, looked up): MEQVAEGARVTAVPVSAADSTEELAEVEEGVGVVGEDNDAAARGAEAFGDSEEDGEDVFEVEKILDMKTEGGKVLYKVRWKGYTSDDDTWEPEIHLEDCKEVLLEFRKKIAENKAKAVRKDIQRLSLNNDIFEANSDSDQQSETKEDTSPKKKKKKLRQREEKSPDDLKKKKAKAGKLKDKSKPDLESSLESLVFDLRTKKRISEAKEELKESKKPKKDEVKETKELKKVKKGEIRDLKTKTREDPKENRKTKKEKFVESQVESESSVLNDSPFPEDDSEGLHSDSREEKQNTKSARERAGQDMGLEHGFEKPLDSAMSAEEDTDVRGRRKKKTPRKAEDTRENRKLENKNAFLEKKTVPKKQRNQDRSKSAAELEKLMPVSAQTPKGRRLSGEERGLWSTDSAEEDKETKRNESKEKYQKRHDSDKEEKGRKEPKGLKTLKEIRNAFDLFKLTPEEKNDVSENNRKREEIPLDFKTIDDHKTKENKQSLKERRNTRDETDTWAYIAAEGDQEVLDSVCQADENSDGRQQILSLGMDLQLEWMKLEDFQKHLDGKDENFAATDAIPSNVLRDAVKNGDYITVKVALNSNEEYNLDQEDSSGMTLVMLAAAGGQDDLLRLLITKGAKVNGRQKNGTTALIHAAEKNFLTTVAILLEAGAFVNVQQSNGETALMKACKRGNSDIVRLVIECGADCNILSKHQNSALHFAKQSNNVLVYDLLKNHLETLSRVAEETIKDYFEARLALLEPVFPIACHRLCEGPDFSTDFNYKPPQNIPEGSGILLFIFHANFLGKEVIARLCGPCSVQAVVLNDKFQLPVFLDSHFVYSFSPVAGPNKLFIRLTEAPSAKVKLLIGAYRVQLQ
Glutathione peroxidase 1 (Homo sapiens), sequence (P07203 whole entry, looked up): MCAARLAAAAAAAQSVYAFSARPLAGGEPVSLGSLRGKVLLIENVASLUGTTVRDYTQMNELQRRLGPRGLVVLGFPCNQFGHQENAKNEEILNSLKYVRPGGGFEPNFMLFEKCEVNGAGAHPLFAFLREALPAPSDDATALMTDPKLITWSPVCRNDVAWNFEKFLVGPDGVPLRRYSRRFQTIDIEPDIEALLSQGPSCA

Regarding `CCOC(=O)c1ccc(NC(=O)CSc2nc(-c3cccs3)cc(C(F)(F)F)c2C#N)cc1`, in assay [1], the result was inactive.

Turning to `O=C(O)c1cc(NCc2cc(O)ccc2O)ccc1O`, the parasite growth, % of DMSO control in assay [2] turned out to be 85.7%. Moreover, the parasite growth remaining, % of DMSO control (lower = more inhibition) in assay [3] was determined as 96.7%. Also, the parasite growth, % of control (lower = inhibition) in assay [4] came to 67.1%. Also, the growth, % of control in assay [5] turned out to be 68.7%.

Consider `O=C(OCC#CCSc1nnc(-c2ccc(Cl)cc2)o1)c1ccc(F)cc1`, for which the outcome in [6] was inactive.

As for `CO[C@H]1C[C@@H](O[C@@H]2/C(C)=C/C[C@@H]3C[C@@H](C[C@]4(CC[C@H](C)[C@@H](C5CCCCC5)O4)O3)OC(=O)[C@@H]3C=C(C)/C(=N/O)[C@H]4OC/C(=C\C=C\[C@@H]2C)[C@]43O)O[C@@H](C)[C@H]1O`, in assay [7], the Potency entry was “inactive”.

Regarding `CC(=Nc1ccccc1N)c1c(C)cc(=O)n(O)c1O`, the Potency result in [8] was “inactive”.

Consider `FC(F)(F)c1cc(CO[C@H]2CCCN[C@H]2c2ccccc2)cc(C(F)(F)F)c1`, for which the Potency in assay [9] was > 46 µM (inactive); in assay [10], > 46 µM (inactive); in assay [13] it was 7.94 µM (active); in [14], 11.2 µM (active); in [15], 11.2 µM (active); in assay [16], 11.2 µM (active). The Potency was 12.6 µM (active) in assay [17], 7.08 µM (active) in assay [18], 12.6 µM (active) in [19] and 8.91 µM (active) in [26]. Moreover, the Potency result in [11], in [20], in assay [21], in [25], in assay [8] and in [27] was “inactive” in each case. Besides, the compound was classed as inactive in assay [12], in assay [22] and in assay [24]. For the same compound, the activation in assay [23] is 2.81% (inactive).
